# Assay results: the supplement of paper PMC10933113
# ± gives the uncertainty stated by the source.
# Test system: THP-1
# Assay: CD54 surface expression induction over DMSO control (% over DMSO); higher = stronger dendritic cell activation
# Conditions: exposure time: 24 h
# Experimental: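 hCLAT-like CD54 and CD86 surface expression on THP1 cells after 24 h exposure at a single concentration (highest non-cytotoxic concentration, or 100-200 µM if not cytotoxic). Flow cytometry (iQue) was run on 5,000 live cells.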
row,Compound,CD54 surface expression induction
1,CCCCCOc1ccccc1/C(=C\SC)n1ccnc1 [Neticonazole] (100 µM),17.2 ± 5
2,O=C(CS)Nc1ccccc1 [Thioglycolic acid anilide] (300 µM),24 ± 1.8
3,O=C(O)c1cccnc1Nc1cccc(C(F)(F)F)c1 [Niflumic acid] (100 µM),-11.5 ± 10
4,CC(C)(C)OC(=O)c1ccc(O)cc1 [tert-Butyl 4-hydroxybenzoate] (100 µM),1.75 ± 0.96
5,Cc1ccc(O)c(-n2nc3ccccc3n2)c1 [2-(2H-Benzotriazol-2-yl)-4-methylphenol] (100 µM),3.46 ± 3.3
6,O=C(/C=C/C=C/c1ccc2c(c1)OCO2)N1CCCCC1 [Piperine] (100 µM),0.08 ± 0.77
7,O=[N+]([O-])c1cc(N(CCO)CCO)ccc1NCCO (200 µM),3.92 ± 4.8
8,Cc1ccc2c(c1[N+](=O)[O-])C(=O)c1ccccc1C2=O [2-Methyl-1-nitroanthraquinone] (10 µM),4.18 ± 2.8
